Data: the supplement of paper PMC12636033
± gives the standard deviation of the averaged measurements. Over roughly 33,000 sequences, “E-score (rank enrichment, -0.5 to 0.5)” has its median near -0.0075; the highest 2% begin near 0.23. This is one part of a sample in which the highest values are shown more often than they occur.

What follows are sequences tested on WT Max(13-93) synthetic (M65Nle) (assay: PBM 8-mer E-score (E-score (rank enrichment, -0.5 to 0.5)); higher = stronger preferential binding).
Protocol: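 Protein binding microarray (universal PBM chip covering all 10-mers in fixed probe flanks) with chemically synthesized human Max(13-93) bHLH-LZ analogs (not full-length Max) bearing noncanonical residues (hArg, Tha, Aib, Nle at 65) and aromatic Cys staples. Read-out per 8-mer (and its reverse complement): E-score (rank-based enrichment, -0.5 to 0.5) and Z-score of median probe intensity.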

| Sequence | PBM 8-mer E-score |
| --- | --- |
| AACCTCGG | -0.285 ± 0.089 |
| ACGCGTAA | 0.105 ± 0.048 |
| AAGAGATC | -0.149 ± 0.086 |
| CCCGTGAG | -0.0893 ± 0.044 |
| GTGCATGA | 0.265 ± 0.012 |
| GTATAATA | 0.194 ± 0.011 |
| CACGCGCA | 0.149 ± 0.079 |
| GCCAACGA | -0.0918 ± 0.043 |
| CTTAACAC | 0.135 ± 0.068 |
| CAGATATA | 0.108 ± 0.023 |
| ACCATGGT | -0.00014 ± 0.21 |
| GACTACAC | 0.0803 ± 0.16 |
| GGTTTGAA | 0.145 ± 0.0079 |
| ATAAAGCG | 0.106 ± 0.045 |
| ACCCAATG | -0.141 ± 0.067 |
| CTTAATTA | 0.0675 ± 0.075 |
| CGTGGCGA | 0.015 ± 0.0011 |
| ACGGGCTG | -0.16 ± 0.005 |
| ACATAAAT | 0.249 ± 0.026 |
| AAGATACT | 0.0763 ± 0.011 |
| CACACAAA | 0.103 ± 0.13 |
| CACACGCG | 0.302 ± 0.017 |
| ACCTATCT | 0.211 ± 0.065 |

| Sequence | PBM 8-mer E-score |
| --- | --- |
| ATGCGCAT | 0.285 ± 0.06 |
| AACGCAGC | -0.1 ± 0.048 |
| CCTAATTA | 0.138 ± 0.094 |
| GGCTGGCA | -0.311 ± 0.1 |
| AGGTGGGG | 0.0712 ± 0.15 |
| AAAATGAT | 0.249 ± 0.13 |
| CCGCCCCG | 0.236 ± 0.075 |
| CAATTATA | 0.137 ± 0.059 |
| CCGGTCCA | -0.194 ± 0.12 |
| CATGTATC | 0.185 ± 0.028 |
| CGCAGGCA | -0.131 ± 0.12 |
| CCTATACG | 0.0369 ± 0.014 |
| AGATTTAC | 0.119 ± 0.041 |
| ACCACGTG | 0.4956 ± 0.0014 |
| CATTAGAA | 0.0359 ± 0.086 |
| CGCAGCCA | -0.117 ± 0.093 |
| AACATGGG | 0.231 ± 0.047 |
| ATTGTCTC | -0.142 ± 0.088 |
| ACGCACAA | 0.0902 ± 0.052 |
| AATAACAC | 0.0775 ± 0.12 |
| GTGGCTCA | -0.0168 ± 0.037 |
| ATTAATAG | 0.263 ± 0.1 |
| AATAACAA | 0.264 ± 0.018 |

| Sequence | PBM 8-mer E-score |
| --- | --- |
| GGATGGAC | 0.106 ± 0.062 |
| TCGGTAGA | -0.128 ± 0.0077 |
| ATGGAGCC | -0.159 ± 0.086 |
| TATCAACA | 0.192 ± 0.053 |
| CGGCAGTA | -0.142 ± 0.064 |
| ACATATGG | 0.155 ± 0.071 |
| CTGTATGA | 0.012 ± 0.079 |
| CGTATACG | 0.241 ± 0.024 |
| ATCAATTC | 0.0046 ± 0.15 |
| AGGCGCTG | -0.0811 ± 0.026 |
| AAATGTTA | 0.127 ± 0.032 |
| AATGCCTG | -0.0228 ± 0.16 |
| CAAATCAC | 0.0214 ± 0.064 |
| GAACGTGA | -0.00116 ± 0.019 |
| ATTTTCGG | 0.129 ± 0.056 |
| ACAAAATC | 0.106 ± 0.0076 |
| GACCCTGA | -0.121 ± 0.035 |
| CCGTGCCC | -0.132 ± 0.18 |
| TATATAAA | 0.196 ± 0.099 |
| AAACACAT | 0.287 ± 0.014 |
| CAAAATAC | 0.189 ± 0.047 |
| AAACGTGG | 0.206 ± 0.021 |
| CGCGGAAA | -0.0276 ± 0.059 |

| Sequence | PBM 8-mer E-score |
| --- | --- |
| AATGACAA | 0.296 ± 0.089 |
| GAATAGGC | 0.113 ± 0.015 |
| TAGGTGCA | 0.0931 ± 0.075 |
| AACATAAT | 0.252 ± 0.011 |
| AGACAACC | 0.0303 ± 0.033 |
| AAGACGAC | 0.0772 ± 0.12 |
| CATCATTC | -0.011 ± 0.044 |
| ACAGCAGA | -0.0839 ± 0.019 |
| AATACAAC | 0.233 ± 0.077 |
| AGGGTTTA | 0.152 ± 0.0074 |
| ATCATGAG | 0.058 ± 0.031 |
| CTACTAAG | -0.104 ± 0.13 |
| CTACACTC | -0.0808 ± 0.031 |
| ACCCCGTG | 0.0605 ± 0.035 |
| CTACAAAA | 0.0614 ± 0.0036 |
| AAGCGGCC | -0.276 ± 0.054 |
| ACCTAATG | 0.00028 ± 0.0032 |
| AATGTGAC | -0.0272 ± 0.014 |
| AGAATAAA | 0.262 ± 0.034 |
| AAAGCATT | 0.14 ± 0.0086 |
| AGCGATGA | -0.182 ± 0.065 |
| GGCAGATA | 0.116 ± 0.062 |
| TACTTGGA | 0.0409 ± 0.043 |

| Sequence | PBM 8-mer E-score |
| --- | --- |
| GAGCATGC | 0.249 ± 0.018 |
| ACCATTCA | 0.233 ± 0.0053 |
| CCCACATC | -0.1 ± 0.063 |
| CTATATAA | 0.0196 ± 0.063 |
| CACGTGAA | 0.388 ± 0.053 |
| TAGCTGGA | -0.111 ± 0.035 |
| ACGCTAAA | -0.0749 ± 0.18 |
| AATTATAC | 0.1451 ± 0.00023 |
| ACAACCCT | -0.0273 ± 0.068 |
| AATCATGG | 0.0882 ± 0.19 |
| AGGTGTTA | 0.0454 ± 0.019 |
| TAATCGAA | 0.0693 ± 0.0042 |
| CCAAGGCG | -0.191 ± 0.077 |
| TGGAGGAA | -0.0087 ± 0.04 |
| AGTTTAAA | 0.164 ± 0.0074 |
| ACATGTGC | 0.359 ± 0.0051 |
| ATAGAGTC | -0.13 ± 0.093 |
| CATGCTGC | 0.183 ± 0.089 |
| CTTGTTGC | 0.124 ± 0.046 |
| CCACATGC | 0.327 ± 0.06 |
| GATAATAA | 0.137 ± 0.092 |
| GTATGACA | 0.245 ± 0.062 |
| ACGCACGC | 0.205 ± 0.014 |

| Sequence | PBM 8-mer E-score |
| --- | --- |
| AAGAAATA | 0.129 ± 0.0058 |
| ATAAAACA | 0.24 ± 0.0041 |
| CCGTGTTC | 0.034 ± 0.081 |
| CTATGGTC | -0.0873 ± 0.11 |
| AACACGTC | 0.0692 ± 0.09 |
| ATGTGCAC | 0.29 ± 0.059 |
| AGGTGACG | -0.053 ± 0.045 |
| AGTGTTTA | 0.0808 ± 0.099 |
| CCATGGGG | -0.138 ± 0.011 |
| ACTAGGCA | -0.0155 ± 0.066 |
| ACATAAAA | 0.192 ± 0.085 |
| ACTAAAAT | 0.073 ± 0.087 |
| CGCACAGA | -0.00527 ± 0.17 |
| CTGCCCCC | -0.128 ± 0.089 |
| AGTGGCAC | 0.0667 ± 0.064 |
| ACTGTCCT | -0.0581 ± 0.038 |
| CCTTCGAA | 0.0583 ± 0.015 |
| ATGATTTA | 0.178 ± 0.027 |
| CTCGGCTC | -0.235 ± 0.028 |
| GTTTCGTA | 0.0743 ± 0.067 |
| CAACGTGA | 0.259 ± 0.05 |
| GGAATAAA | 0.0114 ± 0.13 |
| AAAGCATA | 0.211 ± 0.026 |

| Sequence | PBM 8-mer E-score |
| --- | --- |
| ATTCGATA | 0.0933 ± 0.11 |
| ATACCACG | 0.255 ± 0.015 |
| CATTCCGA | 0.0189 ± 0.04 |
| ATCTTTTG | 0.00161 ± 0.044 |
| ATCTTAGG | -0.0691 ± 0.031 |
| AGACACAG | -0.0614 ± 0.0067 |
| AATTAATT | 0.262 ± 0.088 |
| AGGACGGC | -0.0864 ± 0.17 |
| ACCTTCCC | -0.0595 ± 0.1 |
| CATCATAA | 0.168 ± 0.045 |
| AACACCGC | -0.0751 ± 0.024 |
| GAGAAATA | 0.0631 ± 0.15 |
| ACCACATG | 0.404 ± 0.012 |
| ACTACACA | 0.306 ± 0.067 |
| CACGTTCA | 0.163 ± 0.018 |
| AAAAAGGC | 0.109 ± 0.096 |
| ACTCGTTA | -0.0291 ± 0.015 |
| CAAGTAGC | -0.0222 ± 0.13 |
| AAGATAAG | 0.152 ± 0.024 |
| CTGTGCAC | -0.091 ± 0.017 |
| TTTATAAA | 0.176 ± 0.057 |
| ATAAAAAT | 0.209 ± 0.032 |
| AGACGTGC | -0.0899 ± 0.02 |

| Sequence | PBM 8-mer E-score |
| --- | --- |
| ATGCGCAC | 0.102 ± 0.09 |
| ATCGCGGC | -0.136 ± 0.14 |
| ACTGTGTG | 0.0422 ± 0.088 |
| AAAGCAAT | 0.0889 ± 0.03 |
| CATGTGGA | 0.324 ± 0.032 |
| AACCCGCC | -0.0368 ± 0.068 |
| AAGTGTAT | 0.149 ± 0.018 |
| CCGTGACA | 0.00228 ± 0.054 |
| ACAGCATA | 0.00665 ± 0.081 |
| GGTATCTA | 0.0126 ± 0.011 |
| TACATAAA | 0.234 ± 0.02 |
| ACAATGTA | 0.239 ± 0.034 |
| ATCAACAG | 0.106 ± 0.018 |
| ACATTTTA | 0.297 ± 0.048 |
| CAACAAGA | 0.0122 ± 0.26 |
| ACACACGT | 0.295 ± 0.028 |
| ATTTTGCC | -0.00751 ± 0.0085 |
| ATAATCAC | 0.04 ± 0.043 |
| AAGTGTAG | 0.111 ± 0.079 |
| ACGCTACA | 0.275 ± 0.013 |
